Screens from PubChem.
Rows were chosen to be rich in hits. Some 4.5% of all compounds tested hit in one or more screens of this group.
FBA Mtb inh: inhibitors of M. tuberculosis fructose-bisphosphate aldolase. AID 588726. inhibition, % at 1 µM. purified M. tuberculosis FBA, fluorescence read-out. hit rate 2.3% among 360,000. P9WQA3;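 further: 0% = vehicle and 100% = reference inhibitor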
Target sequence (P9WQA3 whole entry, looked up): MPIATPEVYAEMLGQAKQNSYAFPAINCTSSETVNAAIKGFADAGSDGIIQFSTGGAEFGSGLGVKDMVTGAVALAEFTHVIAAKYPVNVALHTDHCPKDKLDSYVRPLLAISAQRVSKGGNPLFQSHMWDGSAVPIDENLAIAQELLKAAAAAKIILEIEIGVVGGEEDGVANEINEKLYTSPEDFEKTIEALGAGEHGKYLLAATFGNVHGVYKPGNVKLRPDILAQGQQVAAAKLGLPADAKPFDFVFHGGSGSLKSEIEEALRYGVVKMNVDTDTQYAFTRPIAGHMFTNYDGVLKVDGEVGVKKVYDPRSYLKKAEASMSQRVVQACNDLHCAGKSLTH
PfHsp40 rescue: rescue of PfHsp40-mediated yeast toxicity; hit rate 0.68% among 340,000; growth rescue, % at 12.5 µM; S. cerevisiae expressing PfHsp40, growth rescue, ATP luminescence; in the data active means growth rescue above about 28%, passing the limit was not always enough;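 further: yeast W303a lacking pdr1 and pdr3 grown in galactose medium; growth measured after three days at 30 °C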
PrPC surface inh: cell surface PrPC inhibition, primary TR-FRET screen; TR-FRET read-out; P04156; hit rate 0.43% among 370,000; inhibition, % at 13.8 µM; in the data active means inhibition above about 24%; further: 0% = median of the test wells and 100% = reference compound wells
PrP 5UTR inh: suppresses PrP 5' UTR mRNA reporter expression. inhibition, % (concentration not given with the values). hit rate 0.35% among 340,000. cell-based PrP 5' UTR mRNA reporter, plate reader; in the data active means inhibition above about 52%; further: 0 = median of the neutral control wells
GDH-TPI counter-1: GDH-TPI coupled enzyme inhibition counter-screen; GDH-TPI coupled enzyme counterscreen, NADH absorbance; hit rate 1.2% among 360,000; inhibition, % at 4.8 µM; AID 588335; in the data active means inhibition above about 30%;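 further: 0% = DMSO wells and 100% = wells lacking the enzyme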
BJeLR lethal: BJeLR cell viability loss | BJeLR (HRASV12) viability, CellTiter-Glo ATP luminescence, 48 h | inhibition, % (concentration not given with the values) | hit rate 0.17% among 300,000 | AID 1554; in the data active means inhibition above about 50%
Mtb FBA inh conf: confirmation of M. tuberculosis fructose-bisphosphate aldolase inhibitors; shares compounds with FBA Mtb inh; purified M. tuberculosis FBA, fluorescence read-out; inhibition, % at 1 µM; hit rate 78% among 5,600; AID 651616;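 further: 0% = vehicle wells and 100% = reference inhibitor wells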
GDH-TPI counter-2: counter-screen for M. tuberculosis FBA inhibitors: GDH-TPI coupled enzyme inhibition. inhibition, % at 1 µM. AID 652141. hit rate 81% among 5,600. shares compounds with FBA Mtb inh. GDH-TPI coupled enzyme counterscreen, fluorescence; in the data active means inhibition above about 10%
Active calls of the source: *; . = not tested or not shown; + = active, no number. Unless noted, no stated cut-off is given here; in the data, active means inhibition above about 27%; inactive means the rest.

SMILES | FBA Mtb inh | PfHsp40 rescue | PrPC surface inh | PrP 5UTR inh | GDH-TPI counter-1 | BJeLR lethal | Mtb FBA inh conf | GDH-TPI counter-2
Cc1cc(OCC(=O)NCc2cccnc2)c2c(C)c(C)c(=O)oc2c1 | 30.3* | -0.8 | -9.1 | -17.1 | 2.5 | -2.8 | 140.5* | 121.7*
O=C(Nc1ccc2c(c1)OCO2)NC1CCCCN(Cc2cccc(Cl)c2)C1=O (stereo not given) | . | . | -1.4 | . | . | . | . | .
Cn1cc(-c2cccc(C(F)(F)F)c2)cc(C#N)c1=O | 45.6* | -0.2 | -0.1 | -7.9 | 16.4 | 6.4 | 93.9* | 61.8*
COc1ccc(/C=C/C(=O)Nc2ccc3nc4n(c(=O)c3c2)CCCC4)cc1 | -1.4 | -0.2 | -3.3 | -10.7 | 17.8 | 3.0 | . | .
O=C(NCC1CCCO1)c1ccc2c(c1)N(Cc1ccccc1)C(=O)CS2=O (stereo not given) | 0.4 | -0.5 | 2.6 | -15.8 | 2.4 | 6.2 | . | .
Cc1ccc(NC(=S)NNC(=O)c2cnccn2)cc1 | . | . | -1.4 | . | . | . | . | .
COc1ccc2cc(C(=O)C3CCCN(C(=O)C4=NN(C)C(=O)CC4)C3)ccc2c1 (stereo not given) | 63.0* | 1.4 | -5.9 | -7.8 | 10.6 | -9.8 | 85.0* | 51.7*
C[C@@H]1C(=O)N2N=Cc3ccccc3[C@H]2N2N=Cc3ccccc3[C@@H]12 | . | . | -11.5 | . | . | . | . | .
Nc1nc(-c2ccccc2)[nH]c(=O)c1N | 29.2* | -0.5 | -7.2 | -29.0 | 15.6 | 15.9 | 72.0* | 52.7*
Cc1cccc(-c2cccc3c4c([nH]c23)[C@@H]2C[C@H](N(C)C(=O)OCc3ccccc3)[C@H]([C@H](C)O)CN2CC4)c1 | . | . | -1.2 | . | . | . | . | .
Cc1cc(OCC(=O)N2CCC(C(=O)O)CC2)c2c3c(c(=O)oc2c1)CCCC3 | 76.8* | 0.0 | -2.5 | -17.0 | 5.9 | -7.6 | 130.8* | 82.0*
COC(=O)CN(c1ccccn1)S(=O)(=O)c1ccccc1 | 37.5* | -1.8 | -6.7 | -2.7 | 16.7 | -2.2 | 115.4* | 100.4*
Nc1ccc2nn(-c3ccc(F)cc3)nc2c1 | 37.2* | -1.0 | -8.2 | -66.4 | 17.3 | -5.3 | 62.0* | 51.5*
Cc1ccc(-c2nc3ccc(C)cn3c2CC(=O)N(C)C)cc1 | 51.6* | 0.3 | 10.5 | -8.2 | 1.4 | -0.1 | 56.2* | 47.5*
COc1ccc2cc3[n+](cc2c1O)CCc1cc2c(cc1-3)OCO2 | . | . | -15.8 | . | . | . | . | .
OC[C@@H]1[C@@H](c2ccccc2)C(c2cccc(Cl)c2)=NN1c1ccccc1 | 49.6* | 3.5 | 10.8 | -4.6 | -6.4 | . | 121.7* | 133.7*
Cc1ccc(C)c(OCCC(=O)OC(C)C(=O)Nc2c(C)n(C)n(-c3ccccc3)c2=O)c1 (stereo not given) | 0.2 | -0.4 | -0.3 | -6.7 | 5.9 | -11.3 | . | .
O=C(COC(=O)c1ccc(Sc2ncn[nH]2)c([N+](=O)[O-])c1)Nc1ccc(Cl)cc1 | . | . | -1.0 | . | . | . | . | .
CCOC(=O)c1[nH]c2ccc(OC)cc2c1NC(=O)CCN1CCc2ccccc2C1 | 39.5* | -0.6 | -7.6 | -18.9 | 6.7 | 0.5 | 86.9* | 83.0*
COCc1cc(=O)n2[nH]c(-c3cccs3)cc2n1 | 30.1* | -0.7 | 14.0 | -32.8 | -6.9 | -8.2 | 64.9* | 65.8*
Cn1c(=O)c(-c2ccccc2)nc2ccccc21 | 44.4* | -0.1 | -16.3 | -1.3 | 9.6 | 1.5 | 58.8* | 38.9*
Cc1sc2ncnc(N/N=C/c3cccc(O)c3)c2c1C | -1.6 | -0.5 | -7.0 | -77.4 | 22.8 | 3.6 | . | .
Cc1ccc(N2C(=O)SC(Cc3ccccc3)C2=O)cc1 (stereo not given) | 2.5 | 2.5 | 2.3 | -7.8 | 5.9 | 21.9 | . | .
C=CCOC(=O)Nc1c(C(=O)OC)[nH]c2ccc(Cl)cc12 | 40.4* | -0.9 | -0.7 | -2.2 | 17.4 | -3.8 | 0.1 | -3.0
O=C(OC12CCCN(C1)/C(=C/c1cccnc1)C2)C1CCCCC1 (stereo not given) | . | . | 11.9 | . | . | . | . | .
SMILES | FBA Mtb inh | PfHsp40 rescue | PrPC surface inh | PrP 5UTR inh | GDH-TPI counter-1 | BJeLR lethal | Mtb FBA inh conf | GDH-TPI counter-2
Cn1c(=O)n(C)c2cc(S(=O)(=O)Nc3ccccc3C(=O)O)ccc21 | 28.9* | -0.5 | -6.0 | -11.4 | 10.6 | -6.2 | + | +
COc1ccc(-c2cn3cccnc3n2)cc1NC(=O)c1cc(OC)c(OC)c(OC)c1 | 32.2* | 1.3 | -13.9 | -15.2 | 19.5 | -7.9 | + | +
CC(=NCCc1ccccc1)C1=C(O)CSC1=O | 0.8 | 0.2 | -0.3 | -9.2 | 1.4 | -1.5 | . | .
COc1ccccc1C1CN(c2ccc(F)cc2F)N=C1c1cccs1 (stereo not given) | 83.3* | -0.5 | 9.7 | -12.9 | 10.2 | 7.7 | 177.3* | 131.9*
Cc1ccc(Nc2nc(NCC3CCCO3)nc(N)c2[N+](=O)[O-])cc1 (stereo not given) | 8.9 | 0.4 | -6.0 | -66.7 | 24.5 | -18.0 | . | .
COc1ccc(/C=N/NC(=O)Cc2ccc(Cl)cc2)cc1OC | -0.5 | -0.3 | 0.6 | -10.5 | 8.1 | -5.0 | . | .
O=C(COC(=O)c1ccccc1NCc1ccco1)Nc1ccc2c(c1)OCO2 | 45.2* | 1.5 | 11.3 | -22.7 | 11.9 | -0.2 | 64.0* | 49.7*
Cc1cccc2c(=O)n3c(cc12)-c1[nH]c2ccccc2c1CC3 | 82.7* | 2.1 | 6.8 | -21.8 | 8.6 | . | 168.1* | 109.6*
C[C@@H]1CCN(C2CC2)S(=O)(=O)c2ccc(N3CCC[C@H]3CO)cc2O1 | . | . | -3.1 | . | . | . | . | .
CCCc1c(C(=O)N/N=C/c2c[nH]c3ccccc23)nnn1-c1nonc1N | -4.0 | . | 3.6 | . | 30.1 | . | . | .
COc1cc2c(cc1OC)CC[N+](C)=C2 | 95.0* | -0.5 | 2.2 | -10.0 | 14.7 | 11.1 | 111.5* | 76.5*
C[C@H](O)[C@@H]1C(=O)N2CCc3c([nH]c4ccccc34)[C@@H]2C[C@@H]1N(C)C(=O)Nc1cc(Cl)cc(Cl)c1 | 30.1* | . | -7.9 | . | 18.6 | . | + | +
O=C(CCl)NC1CCCCN(Cc2ccc(OC(F)(F)F)cc2)C1=O (stereo not given) | . | . | -7.9 | . | . | . | . | .
O=C(NCc1ccc(Cl)c(Cl)c1)O[C@H]1CC[C@@]23CCCN2C(=O)CCC[C@H]3C1 | . | . | -7.8 | . | . | . | . | .
O=C(O)c1ccc2nc(-c3ccccc3)c(-c3ccccc3)nc2c1 | 29.6* | 0.0 | 6.0 | -13.3 | 12.5 | 11.1 | 59.4* | 34.2*
O=C(O)c1cc(-c2ccccc2)nc2ccccc12 | 8.5 | -0.6 | 8.4 | -3.3 | 19.8 | -8.7 | . | .
CCCOc1ccc2cc(C(=O)NCc3ccccc3)c(=O)oc2c1 | 44.4* | 0.2 | -0.1 | -15.7 | 8.1 | -7.3 | 50.4* | 39.3*
CCNC(=S)N(CCN(C)C)Cc1cc2cc3c(cc2[nH]c1=O)OCO3 | 43.6* | 0.7 | 7.3 | -19.4 | 13.8 | -7.2 | 57.9* | 42.8*
Cn1c(-c2ccc(C=O)s2)nc2c3ccccc3c3ccccc3c21 | 53.1* | -0.3 | -5.0 | 1.9 | 23.9 | 0.1 | 36.7* | 37.2*
C=CCn1c(-c2cc3cccc(OC)c3o2)n[nH]c1=S | 43.8* | 1.9 | -1.1 | -2.2 | 9.6 | -28.9 | 102.1* | 71.7*
